Data taken from publication PMC7862700, “An all-to-all approach to the identification of sequence-specific readers for epigenetic DNA modifications on cytosine”.

How the values were obtained:
Experiment in all cases: DAPPL (digital affinity profiling via proximity ligation, sequencing); 10 mM Tris-HCl pH 7.5, 50 mM NaCl, 1 mM DTT, 4% glycerol, room temperature, 30 min; GST-TFs on glutathione beads, 16-mer random dsDNA library, 0.1% formaldehyde crosslink after washing; high values mean tight binding
FLI1 = target: T1, FLI1 (Homo sapiens, UniProt Q01543 1-452); conditions: protein: recombinant; tags: N-terminal GST; dsDNA, one strand shown
T1 sequence: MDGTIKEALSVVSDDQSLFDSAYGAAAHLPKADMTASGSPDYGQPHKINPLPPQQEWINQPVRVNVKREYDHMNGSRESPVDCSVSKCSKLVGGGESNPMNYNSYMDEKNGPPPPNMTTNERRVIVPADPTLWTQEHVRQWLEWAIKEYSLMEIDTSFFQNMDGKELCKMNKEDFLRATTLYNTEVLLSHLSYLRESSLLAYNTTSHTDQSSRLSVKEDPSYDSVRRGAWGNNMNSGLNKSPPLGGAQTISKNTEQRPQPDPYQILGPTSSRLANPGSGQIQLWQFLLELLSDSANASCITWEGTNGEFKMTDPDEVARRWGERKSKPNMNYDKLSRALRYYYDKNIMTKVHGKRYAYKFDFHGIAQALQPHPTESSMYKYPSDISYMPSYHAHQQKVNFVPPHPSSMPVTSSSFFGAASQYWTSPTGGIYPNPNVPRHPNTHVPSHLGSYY
Procedure, shortened: (§1)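 GST fusions of human transcription factors were expressed in yeast and captured with glutathione beads. Once given DNA barcodes and pooled alongside a tag-only sample, they were incubated for 30 min at room temperature with 200 nmole of a random double-stranded 16-mer DNA library in Tris/NaCl/DTT/glycerol buffer, then washed, crosslinked (0.1% formaldehyde), proximity-ligated, PCR-amplified and sequenced on an Illumina NextSeq500. The binding signal of each hexamer is its read frequency for a factor divided by its frequency for the tag-only sample.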

ELK1 = target: T2, ELK1 (Homo sapiens, UniProt P19419 1-428); conditions: protein: recombinant; tags: N-terminal GST; dsDNA, one strand shown
T2 sequence: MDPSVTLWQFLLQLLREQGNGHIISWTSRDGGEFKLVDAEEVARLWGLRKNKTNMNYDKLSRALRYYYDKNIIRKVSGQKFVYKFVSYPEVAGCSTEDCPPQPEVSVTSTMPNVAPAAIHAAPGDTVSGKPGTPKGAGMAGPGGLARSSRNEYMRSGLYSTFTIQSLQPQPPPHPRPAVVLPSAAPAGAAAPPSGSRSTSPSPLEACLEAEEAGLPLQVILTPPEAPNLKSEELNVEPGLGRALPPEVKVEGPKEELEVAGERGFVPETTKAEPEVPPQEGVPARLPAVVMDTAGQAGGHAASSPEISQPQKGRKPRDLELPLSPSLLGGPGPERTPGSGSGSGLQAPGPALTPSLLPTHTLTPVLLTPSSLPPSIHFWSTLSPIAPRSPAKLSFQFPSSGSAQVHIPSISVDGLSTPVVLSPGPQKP
Procedure, shortened: as §1

GABPA = target: T3, GABPA (Homo sapiens, UniProt Q06546 1-454); conditions: protein: recombinant; tags: N-terminal GST; dsDNA, one strand shown
T3 sequence: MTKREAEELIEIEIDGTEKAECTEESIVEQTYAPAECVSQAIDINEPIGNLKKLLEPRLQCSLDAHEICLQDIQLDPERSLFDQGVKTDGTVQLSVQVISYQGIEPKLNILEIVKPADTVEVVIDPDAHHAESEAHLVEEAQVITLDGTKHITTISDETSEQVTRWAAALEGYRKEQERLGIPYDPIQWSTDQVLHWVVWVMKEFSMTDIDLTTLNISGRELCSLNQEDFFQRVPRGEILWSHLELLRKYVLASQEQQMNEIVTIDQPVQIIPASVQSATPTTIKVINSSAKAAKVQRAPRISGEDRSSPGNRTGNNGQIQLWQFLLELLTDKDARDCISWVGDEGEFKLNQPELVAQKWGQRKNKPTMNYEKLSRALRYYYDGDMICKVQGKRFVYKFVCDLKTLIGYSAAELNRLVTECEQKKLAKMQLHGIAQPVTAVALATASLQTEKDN
Procedure, shortened: as §1

ERG = target: T4, ERG (Homo sapiens, UniProt P11308 1-479); conditions: protein: recombinant; tags: N-terminal GST; dsDNA, one strand shown
T4 sequence: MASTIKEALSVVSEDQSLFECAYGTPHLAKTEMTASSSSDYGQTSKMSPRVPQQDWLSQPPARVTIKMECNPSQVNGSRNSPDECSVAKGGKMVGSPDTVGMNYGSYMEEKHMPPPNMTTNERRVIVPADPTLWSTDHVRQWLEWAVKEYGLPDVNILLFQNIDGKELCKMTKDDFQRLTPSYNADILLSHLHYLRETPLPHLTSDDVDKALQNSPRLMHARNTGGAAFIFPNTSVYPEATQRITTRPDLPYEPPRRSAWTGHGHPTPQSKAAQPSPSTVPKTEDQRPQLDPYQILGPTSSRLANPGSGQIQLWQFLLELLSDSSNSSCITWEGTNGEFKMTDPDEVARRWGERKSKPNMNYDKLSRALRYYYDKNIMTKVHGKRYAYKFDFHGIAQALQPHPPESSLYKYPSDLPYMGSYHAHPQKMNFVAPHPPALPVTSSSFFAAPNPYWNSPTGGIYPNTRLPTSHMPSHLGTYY
Procedure, shortened: as §1

ELF1 = ELF1 (Homo sapiens, UniProt P32519 1-619); conditions: protein: recombinant; tags: N-terminal GST; dsDNA, one strand shown
Procedure, shortened: as §1

EHF = target: T5, EHF (Homo sapiens, UniProt Q9NZC4 1-300); conditions: protein: recombinant; tags: N-terminal GST; dsDNA, one strand shown
T5 sequence: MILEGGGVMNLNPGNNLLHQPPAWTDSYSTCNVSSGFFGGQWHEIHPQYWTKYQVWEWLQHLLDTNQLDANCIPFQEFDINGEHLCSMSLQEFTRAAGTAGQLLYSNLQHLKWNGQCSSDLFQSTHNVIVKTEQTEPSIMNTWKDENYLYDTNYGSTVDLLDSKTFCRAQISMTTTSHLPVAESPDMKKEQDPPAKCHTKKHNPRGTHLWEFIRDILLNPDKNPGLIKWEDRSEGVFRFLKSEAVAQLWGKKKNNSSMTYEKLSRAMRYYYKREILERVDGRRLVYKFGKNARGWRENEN
Procedure, shortened: as §1

SPI1 = SPI1 (Homo sapiens, UniProt P17947 1-270); conditions: protein: recombinant; tags: N-terminal GST; dsDNA, one strand shown
Procedure, shortened: as §1

SPIB = SPIB (Homo sapiens, UniProt Q01892 1-262); conditions: protein: recombinant; tags: N-terminal GST; dsDNA, one strand shown
Procedure, shortened: as §1

ELK3 = target: T6, ELK3 (Homo sapiens, UniProt P41970 1-407); conditions: protein: recombinant; tags: N-terminal GST; dsDNA, one strand shown
T6 sequence: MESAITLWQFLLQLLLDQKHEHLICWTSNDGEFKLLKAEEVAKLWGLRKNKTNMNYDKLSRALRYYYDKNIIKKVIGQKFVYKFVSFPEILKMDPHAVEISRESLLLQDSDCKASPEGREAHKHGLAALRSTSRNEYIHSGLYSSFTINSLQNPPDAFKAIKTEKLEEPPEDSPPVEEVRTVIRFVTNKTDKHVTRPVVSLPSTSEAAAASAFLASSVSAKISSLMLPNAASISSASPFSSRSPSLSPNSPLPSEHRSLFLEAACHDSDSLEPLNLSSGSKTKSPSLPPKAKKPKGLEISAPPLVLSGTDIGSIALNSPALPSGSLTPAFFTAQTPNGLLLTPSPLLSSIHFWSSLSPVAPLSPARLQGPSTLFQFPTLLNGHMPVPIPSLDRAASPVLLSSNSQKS
Procedure, shortened: as §1

FEV = target: T7, FEV (Homo sapiens, UniProt Q99581 1-238); conditions: protein: recombinant; tags: N-terminal GST; dsDNA, one strand shown
T7 sequence: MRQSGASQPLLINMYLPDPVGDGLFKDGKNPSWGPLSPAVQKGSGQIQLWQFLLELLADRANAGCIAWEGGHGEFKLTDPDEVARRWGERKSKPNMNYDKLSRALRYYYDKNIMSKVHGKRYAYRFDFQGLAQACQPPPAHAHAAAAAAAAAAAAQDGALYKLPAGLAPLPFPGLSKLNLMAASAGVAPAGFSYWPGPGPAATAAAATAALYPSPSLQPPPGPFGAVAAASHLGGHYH
Procedure, shortened: as §1

ETV5 = ETV5 (Homo sapiens, UniProt P41161 1-510); conditions: protein: recombinant; tags: N-terminal GST; dsDNA, one strand shown
Procedure, shortened: as §1

HSF1 = HSF1 (Homo sapiens, UniProt Q00613 1-529); conditions: protein: recombinant; tags: N-terminal GST; chain copies: 3; dsDNA, one strand shown
Procedure, shortened: as §1

SPIC = target: T8, SPIC (Homo sapiens, UniProt Q8N5J4 1-248); conditions: protein: recombinant; tags: N-terminal GST; dsDNA, one strand shown
T8 sequence: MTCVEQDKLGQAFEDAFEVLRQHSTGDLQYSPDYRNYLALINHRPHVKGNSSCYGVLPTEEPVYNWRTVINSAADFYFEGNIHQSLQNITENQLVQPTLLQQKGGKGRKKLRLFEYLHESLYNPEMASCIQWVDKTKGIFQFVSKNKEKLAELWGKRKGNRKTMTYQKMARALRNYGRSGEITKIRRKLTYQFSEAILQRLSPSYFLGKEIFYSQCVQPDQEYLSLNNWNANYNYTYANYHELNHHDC
Procedure, shortened: as §1

ELF4 = ELF4 (Homo sapiens, UniProt Q99607 1-663); conditions: protein: recombinant; tags: N-terminal GST; dsDNA, one strand shown
Procedure, shortened: as §1

ELK4 = target: T9, ELK4 (Homo sapiens, UniProt P28324-2 1-405); conditions: protein: recombinant; tags: N-terminal GST; dsDNA, one strand shown
T9 sequence: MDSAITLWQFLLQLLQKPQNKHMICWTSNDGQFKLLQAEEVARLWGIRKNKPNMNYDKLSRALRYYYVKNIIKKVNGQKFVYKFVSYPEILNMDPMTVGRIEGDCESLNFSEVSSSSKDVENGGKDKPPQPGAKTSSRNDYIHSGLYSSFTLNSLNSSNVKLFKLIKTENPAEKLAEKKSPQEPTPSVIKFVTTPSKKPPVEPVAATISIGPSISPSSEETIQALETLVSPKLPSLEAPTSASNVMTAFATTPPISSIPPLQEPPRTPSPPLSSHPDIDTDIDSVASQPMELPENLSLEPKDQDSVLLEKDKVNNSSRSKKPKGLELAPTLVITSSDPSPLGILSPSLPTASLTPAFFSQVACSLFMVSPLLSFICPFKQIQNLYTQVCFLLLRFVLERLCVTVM
Procedure, shortened: as §1

ETV2 = target: T10, ETV2 (Homo sapiens, UniProt O00321 1-342); conditions: protein: recombinant; tags: N-terminal GST; dsDNA, one strand shown
T10 sequence: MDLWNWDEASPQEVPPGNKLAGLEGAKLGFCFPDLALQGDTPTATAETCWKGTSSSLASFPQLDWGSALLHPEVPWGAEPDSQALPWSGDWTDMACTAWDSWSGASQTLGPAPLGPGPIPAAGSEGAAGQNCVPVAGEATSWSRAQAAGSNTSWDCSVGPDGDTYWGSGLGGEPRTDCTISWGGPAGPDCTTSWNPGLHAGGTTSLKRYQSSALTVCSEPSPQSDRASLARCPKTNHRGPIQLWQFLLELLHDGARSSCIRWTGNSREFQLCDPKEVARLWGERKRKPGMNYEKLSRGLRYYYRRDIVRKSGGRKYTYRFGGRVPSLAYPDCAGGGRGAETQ
Procedure, shortened: as §1

ELF3 = target: T11, ELF3 (Homo sapiens, UniProt P78545 1-371); conditions: protein: recombinant; tags: N-terminal GST; dsDNA, one strand shown
T11 sequence: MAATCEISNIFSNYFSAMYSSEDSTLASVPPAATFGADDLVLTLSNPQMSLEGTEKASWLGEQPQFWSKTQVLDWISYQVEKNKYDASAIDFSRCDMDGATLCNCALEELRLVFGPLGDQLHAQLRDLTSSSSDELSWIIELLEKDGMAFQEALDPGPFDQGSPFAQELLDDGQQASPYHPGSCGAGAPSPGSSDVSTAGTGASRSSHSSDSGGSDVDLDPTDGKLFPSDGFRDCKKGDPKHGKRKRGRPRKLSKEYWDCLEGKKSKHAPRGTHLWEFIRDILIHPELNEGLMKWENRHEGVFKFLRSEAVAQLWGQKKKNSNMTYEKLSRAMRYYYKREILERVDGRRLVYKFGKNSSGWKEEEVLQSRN
Procedure, shortened: as §1

CRX = CRX (Homo sapiens, UniProt O43186 1-299); conditions: protein: recombinant; tags: N-terminal GST; dsDNA, one strand shown
Procedure, shortened: as §1

ETV1 = ETV1 (Homo sapiens, UniProt P50549 1-477); conditions: protein: recombinant; tags: N-terminal GST; dsDNA, one strand shown
Procedure, shortened: as §1

CRX, sequence (O43186 whole entry): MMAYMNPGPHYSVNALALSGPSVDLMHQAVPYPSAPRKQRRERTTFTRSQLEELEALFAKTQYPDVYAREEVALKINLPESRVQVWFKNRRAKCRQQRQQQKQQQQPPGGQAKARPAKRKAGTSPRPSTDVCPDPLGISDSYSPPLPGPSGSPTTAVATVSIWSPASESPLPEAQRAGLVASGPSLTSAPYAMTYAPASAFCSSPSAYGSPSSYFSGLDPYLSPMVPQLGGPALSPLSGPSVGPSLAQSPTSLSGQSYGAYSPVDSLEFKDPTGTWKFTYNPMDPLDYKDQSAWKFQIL
ELF4, sequence (Q99607 whole entry): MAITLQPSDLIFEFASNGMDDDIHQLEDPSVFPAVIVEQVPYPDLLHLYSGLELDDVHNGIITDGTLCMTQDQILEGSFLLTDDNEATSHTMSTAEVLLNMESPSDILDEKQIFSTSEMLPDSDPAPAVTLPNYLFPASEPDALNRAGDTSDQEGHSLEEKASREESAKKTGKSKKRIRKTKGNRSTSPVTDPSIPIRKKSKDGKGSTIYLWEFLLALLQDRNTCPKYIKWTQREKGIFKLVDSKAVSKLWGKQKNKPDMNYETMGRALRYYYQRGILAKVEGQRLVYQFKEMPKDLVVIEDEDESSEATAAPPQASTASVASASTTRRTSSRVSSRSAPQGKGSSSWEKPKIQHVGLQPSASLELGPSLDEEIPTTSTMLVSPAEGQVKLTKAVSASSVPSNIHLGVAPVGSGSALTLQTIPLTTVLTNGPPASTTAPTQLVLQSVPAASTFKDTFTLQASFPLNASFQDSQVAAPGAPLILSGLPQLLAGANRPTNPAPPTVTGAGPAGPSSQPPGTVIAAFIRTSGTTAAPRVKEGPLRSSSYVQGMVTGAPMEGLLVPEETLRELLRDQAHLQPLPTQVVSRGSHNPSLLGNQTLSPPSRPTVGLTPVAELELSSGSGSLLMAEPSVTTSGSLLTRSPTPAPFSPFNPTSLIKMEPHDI
ETV5, sequence (P41161 whole entry): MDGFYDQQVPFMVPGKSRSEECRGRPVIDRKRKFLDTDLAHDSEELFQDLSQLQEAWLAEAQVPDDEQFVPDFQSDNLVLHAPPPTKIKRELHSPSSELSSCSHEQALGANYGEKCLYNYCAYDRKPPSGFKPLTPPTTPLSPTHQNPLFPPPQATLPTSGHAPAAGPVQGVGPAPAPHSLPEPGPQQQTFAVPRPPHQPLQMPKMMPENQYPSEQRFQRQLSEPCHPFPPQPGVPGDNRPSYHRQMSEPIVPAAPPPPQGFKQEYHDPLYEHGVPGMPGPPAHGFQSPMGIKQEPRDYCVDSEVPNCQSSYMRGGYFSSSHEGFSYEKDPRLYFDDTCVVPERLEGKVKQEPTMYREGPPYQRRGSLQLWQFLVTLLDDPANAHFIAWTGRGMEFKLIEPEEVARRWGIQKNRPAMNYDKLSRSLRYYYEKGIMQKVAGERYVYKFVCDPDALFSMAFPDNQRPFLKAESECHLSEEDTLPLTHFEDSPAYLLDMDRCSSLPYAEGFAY
SPIB, sequence (Q01892 whole entry): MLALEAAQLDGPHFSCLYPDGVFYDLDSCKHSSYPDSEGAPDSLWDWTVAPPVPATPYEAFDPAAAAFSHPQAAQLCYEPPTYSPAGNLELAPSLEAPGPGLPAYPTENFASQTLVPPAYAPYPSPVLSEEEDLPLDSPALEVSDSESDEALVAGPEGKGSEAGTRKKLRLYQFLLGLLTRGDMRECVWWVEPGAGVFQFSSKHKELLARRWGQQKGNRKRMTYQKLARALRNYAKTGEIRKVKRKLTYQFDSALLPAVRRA
ETV1, sequence (P50549 whole entry): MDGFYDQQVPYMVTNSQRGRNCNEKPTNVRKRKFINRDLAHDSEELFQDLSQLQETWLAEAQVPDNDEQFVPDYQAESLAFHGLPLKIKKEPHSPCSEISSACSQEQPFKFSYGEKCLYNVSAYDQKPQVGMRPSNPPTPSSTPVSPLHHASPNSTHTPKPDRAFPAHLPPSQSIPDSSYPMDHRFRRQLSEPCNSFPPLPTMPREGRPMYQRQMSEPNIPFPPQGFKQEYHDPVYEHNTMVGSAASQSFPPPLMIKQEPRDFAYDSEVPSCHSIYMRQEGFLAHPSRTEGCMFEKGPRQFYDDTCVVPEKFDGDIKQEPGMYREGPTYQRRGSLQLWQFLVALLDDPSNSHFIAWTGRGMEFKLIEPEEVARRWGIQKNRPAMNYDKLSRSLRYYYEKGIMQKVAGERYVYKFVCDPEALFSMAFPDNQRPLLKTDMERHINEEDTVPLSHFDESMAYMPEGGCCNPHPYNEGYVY
HSF1, sequence (Q00613 whole entry): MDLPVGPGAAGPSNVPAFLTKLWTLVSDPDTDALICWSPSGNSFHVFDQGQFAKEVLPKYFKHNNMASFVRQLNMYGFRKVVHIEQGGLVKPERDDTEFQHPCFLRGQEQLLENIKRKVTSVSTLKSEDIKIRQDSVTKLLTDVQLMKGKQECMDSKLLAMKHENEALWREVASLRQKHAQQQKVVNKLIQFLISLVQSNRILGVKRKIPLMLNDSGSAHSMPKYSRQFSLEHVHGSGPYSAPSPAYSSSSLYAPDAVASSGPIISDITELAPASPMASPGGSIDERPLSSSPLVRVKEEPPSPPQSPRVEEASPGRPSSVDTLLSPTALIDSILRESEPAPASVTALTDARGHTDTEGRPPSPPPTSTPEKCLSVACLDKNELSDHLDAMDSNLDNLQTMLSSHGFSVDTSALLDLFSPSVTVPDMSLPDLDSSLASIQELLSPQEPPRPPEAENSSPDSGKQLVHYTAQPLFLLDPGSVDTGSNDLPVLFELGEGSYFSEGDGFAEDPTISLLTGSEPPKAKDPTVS
ELF1, sequence (P32519 whole entry): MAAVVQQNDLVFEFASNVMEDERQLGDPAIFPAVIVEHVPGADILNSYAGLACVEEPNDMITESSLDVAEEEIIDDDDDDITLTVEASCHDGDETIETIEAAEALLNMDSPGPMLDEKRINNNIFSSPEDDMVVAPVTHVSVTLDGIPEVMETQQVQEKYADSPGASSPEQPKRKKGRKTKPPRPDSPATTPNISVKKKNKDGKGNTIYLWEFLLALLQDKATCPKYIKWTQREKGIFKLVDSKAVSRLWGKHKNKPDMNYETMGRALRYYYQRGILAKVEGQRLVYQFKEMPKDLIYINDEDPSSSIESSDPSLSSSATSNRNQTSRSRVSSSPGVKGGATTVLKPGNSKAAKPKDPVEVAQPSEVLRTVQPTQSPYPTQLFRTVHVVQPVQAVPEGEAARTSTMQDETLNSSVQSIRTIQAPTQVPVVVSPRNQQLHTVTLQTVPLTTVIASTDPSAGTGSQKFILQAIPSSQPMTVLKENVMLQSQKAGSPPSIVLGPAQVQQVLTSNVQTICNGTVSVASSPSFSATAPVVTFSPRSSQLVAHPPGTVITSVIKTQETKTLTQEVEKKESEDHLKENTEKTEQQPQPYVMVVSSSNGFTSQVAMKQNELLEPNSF

ATATGC
binding signal (FLI1): 1.09 fold enrichment (6-mer frequency, TF over GST control) | binding signal (ELK1): 1.15 fold enrichment (6-mer frequency, TF over GST control) | binding signal (GABPA): 1.15 fold enrichment (6-mer frequency, TF over GST control) | binding signal (ERG): 1.13 fold enrichment (6-mer frequency, TF over GST control) | binding signal (ELF1): 1.1 fold enrichment (6-mer frequency, TF over GST control) | binding signal (EHF): 1.08 fold enrichment (6-mer frequency, TF over GST control) | binding signal (SPI1): 1.16 fold enrichment (6-mer frequency, TF over GST control) | binding signal (SPIB): 1.07 fold enrichment (6-mer frequency, TF over GST control) | binding signal (ELK3): 1.05 fold enrichment (6-mer frequency, TF over GST control) | binding signal (FEV): 1.11 fold enrichment (6-mer frequency, TF over GST control) | binding signal (ETV5): 1.15 fold enrichment (6-mer frequency, TF over GST control) | binding signal (HSF1): 1.01 fold enrichment (6-mer frequency, TF over GST control) | binding signal (SPIC): 1.4 fold enrichment (6-mer frequency, TF over GST control) | binding signal (ELF4): 1.1 fold enrichment (6-mer frequency, TF over GST control) | binding signal (ELK4): 1.28 fold enrichment (6-mer frequency, TF over GST control) | binding signal (ETV2): 1.06 fold enrichment (6-mer frequency, TF over GST control) | binding signal (ELF3): 1.09 fold enrichment (6-mer frequency, TF over GST control) | binding signal (CRX): 1.01 fold enrichment (6-mer frequency, TF over GST control) | binding signal (ETV1): 1.11 fold enrichment (6-mer frequency, TF over GST control)
